Results reported in PubChem BioAssay AID836 (Columbia University Molecular Screening Center, 2007).
Hit rate of the full screen: of about 91,000 compounds, about 160 (0.18%) were called active.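 The calls were made as follows: active = inhibition above the batch mean plus 3 SD and confirmed as a hit by visual image inspection (cut at about 30% in these data, passing the limit was not always enough); inconclusive = above the inhibition threshold but rejected on visual inspection; inactive = the rest.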 The sample as a whole holds a higher share of actives than the screen did.

Assay: modifiers of F-actin cytoskeleton organization, primary screen, imaging, HUVEC, phalloidin staining, high-content imaging (AID 836)
Conditions: HUVEC TNFa F-actin phalloidin imaging, at 2 µM, active compounds read high

| Compound | inhibition |
| --- | --- |
| C=CCn1c(-c2ccc(Cl)cc2)ccc(C#N)c1=O | -30.7% (inactive) |
| C=CCn1c(SCC(=O)c2c(N)n(C)c(=O)n(C)c2=O)nc2sc(CC)cc2c1=O | 2% (inactive) |
| Cc1cc(C)cc(OCC(=O)Nc2nc3ccc([N+](=O)[O-])cc3s2)c1 | -19.8% (inactive) |
| Cc1[nH]c2ccccc2c1C(=O)COC(=O)C(C)C | -13% (inactive) |
| COCCN1C(=O)c2oc3c(C)cc(C)cc3c(=O)c2C1c1cccc(O)c1 (stereo not given) | 53.6% (active) |
| Cc1ccc(-c2csc(N(Cc3ccco3)C(=O)c3cccs3)n2)cc1 | 5.4% (inactive) |
| CN(C)Cc1ccccc1C1(O)c2ccccc2CSc2ccccc21 (stereo not given) | -10.2% (inactive) |
| Cc1cccc(-n2cnc(C(=O)Nc3cccnc3)c2)n1 | 1.4% (inactive) |
| COc1ccccc1C(=O)NN1C(=O)C2C3C=CC(O3)C2C1=O (stereo not given) | -1% (inactive) |
| O=C1c2oc3ccccc3c(=O)c2C(c2cccc(O)c2)N1c1ccccn1 (stereo not given) | -31.1% (inactive) |
| CC1=C(C(=O)Nc2ccc(Cl)cc2)C(c2ccco2)NC(=O)N1 (stereo not given) | -60.1% (inactive) |
| COc1cc(/C=N/O)cc(Br)c1OCc1cccc(Cl)c1 | -41.4% (inactive) |
| CSCc1cc(N2CCOCC2)nc(SCc2ccc(Cl)cc2Cl)n1 | 3.4% (inactive) |
| Cc1c(Nc2cc(N3CCCC(C)C3)c3nonc3c2[N+](=O)[O-])c(=O)n(-c2ccccc2)n1C (stereo not given) | 3.1% (inactive) |
| Cc1cccc(COc2ccccc2/C=N/Nc2ccc([N+](=O)[O-])cc2)c1 | 15.8% (inactive) |
| Cc1ccc(NC(=S)N/N=C2/CCCc3c(C)cc(C)cc32)cc1 | 13.9% (inactive) |
| CC(C)(C)Cc1nnc(NC(=O)c2cc(-c3ccccc3)nc3ccccc23)s1 | 15.7% (inactive) |
| Cc1cccc(CSc2nnc(NC(=O)CSc3nnc(C)s3)s2)c1 | -21.1% (inactive) |
| CC(=O)NNc1cc(=O)c2c(=O)n(C)c(=O)n(C)c2[nH]1 | -8.3% (inactive) |
| CC(=O)c1nn(-c2cccc(Br)c2)cc1C(=O)c1cccc2ccccc12 | 18.2% (inactive) |

| Compound | inhibition |
| --- | --- |
| CC(C)CC(=O)N1CCC(O)(CS(=O)(=O)Cc2ccccc2)CC1 | 34.4% (inactive) |
| N#C/C(=C/c1ccc(Cl)cc1)NC(=O)c1ccccc1 | -6.5% (inactive) |
| Cc1cc(=O)oc2cc(OC(C)C(=O)Nc3ccc(N4CCOCC4)cc3)ccc12 (stereo not given) | 0.5% (inactive) |
| COc1ccc(O)c(C=Nc2cc(C)on2)c1 | 73.6% (active) |
| CCOC(=O)N1CCN(c2c(NCCCN3CCCC(C)C3)c(=O)c2=O)CC1 (stereo not given) | 8.2% (inactive) |
| CCCn1nnnc1NC(=O)COc1ccc(Cl)cc1C | 0.8% (inactive) |
| CCOC(=O)CSc1nc2sc3c(c2c(=O)[nH]1)CC(C)(C)OC3 | 4.9% (inactive) |
| CCC(=O)OCc1c(C(F)(F)F)nn(C)c1Oc1cccc(C(F)(F)F)c1 | -4% (inactive) |
| Cc1ccc(N2CCN(/N=C/c3cccs3)CC2)cc1 | -35.9% (inactive) |
| O=C(NC1CCCCC1)c1cc([N+](=O)[O-])ccc1N1CCOCC1 | -40.7% (inactive) |
| COc1ccc(-c2nnc(SCC(=O)NC3CCCCC3)o2)cc1OC | 30.5% (active) |
| Cc1cc(C)c2c3c(sc2n1)C(c1ccccc1)C(C#N)=C(N)O3 (stereo not given) | 7.5% (inactive) |
| O=C(/C=C/Nc1ccccc1OC(F)(F)F)C(F)(F)F | 6.2% (inactive) |
| CC(C(=O)Nc1ccc(F)c(F)c1F)N1CCCCCC1 (stereo not given) | 9.4% (inactive) |
| Cc1cccc(C)c1NC(=O)c1ccc(CN2CCc3ccccc3C2)cc1 | -19.9% (inactive) |
| CC(C)NC(=O)NC(=O)COC(=O)c1ccc(NC(=O)CC#N)cc1 | 2% (inactive) |
| O=C1c2cccc3cc(Br)cc(c23)C(=O)N1Nc1ccccc1 | -0.3% (inactive) |
| O=C(CN1CCCCCC1)Nc1ccc(Br)cc1Br | 12.8% (inactive) |
| CC(C)(C)NS(=O)(=O)c1ccc(NC(=O)NC2CCCCC2)cc1 | 2.8% (inactive) |
| O=C(CCc1ccc(S(=O)(=O)N2CCOCC2)cc1)Nc1ccc2ccccc2c1 | -5% (inactive) |

| Compound | inhibition |
| --- | --- |
| CCC(C)n1c(-c2cc(OC)c(OC)c(OC)c2)nc2nc3ccccc3nc21 (stereo not given) | -3.2% (inactive) |
| COc1cccc(NC(=O)c2nn(C34CC5CC(CC(C5)C3)C4)cc2[N+](=O)[O-])c1 | 14% (inactive) |
| CC(C)(C)c1cc2cccnc2n1Cc1ccccc1 | -13.7% (inactive) |
| CCCCOC(=O)NCN1C(=O)C2C3C=CC(C3)C2C1=O (stereo not given) | 11.5% (inactive) |
| CCOC(=O)C1=C(CN2CCc3ccccc32)NC(=O)NC1c1cc(C)ccc1C (stereo not given) | -13.1% (inactive) |
| Cc1nn(Cc2ccccc2Cl)c(C)c1NC(=O)Cn1nc([N+](=O)[O-])c(Cl)c1C | -13.3% (inactive) |
| N#C/C(=C(/O)Cc1cccc2ccccc12)c1nc2ccccc2s1 | 18.2% (inactive) |
| CCNC(=S)Nc1cccc(Cl)c1C | 11.2% (inactive) |
| Cc1[nH]n(-c2ccccc2)c(=O)c1CCOC(=O)c1ccc(C(F)(F)F)cc1 | -0.4% (inactive) |
| COc1cc(C(=S)N2CCOCC2)cc(OC)c1OC(=O)c1cc([N+](=O)[O-])c(C)c([N+](=O)[O-])c1 | -7.7% (inactive) |
| O=C(CNC(=O)c1cc2c(s1)CCC2)Nc1ccccc1Br | 9.1% (inactive) |
| C=CCn1c(Oc2ccc(C(=O)OC)cc2)nc2c1c(=O)n(C)c(=O)n2C | 13.6% (inactive) |
| COc1ccc(CCNC(=O)CSc2nnc(-c3cccc(F)c3)o2)cc1OC | 2.3% (inactive) |
| CN1OC(COC(=O)c2ccc(Cl)cc2)CC1c1ccccc1 (stereo not given) | 6.5% (inactive) |
| COc1ccc(C(=O)N2CCc3cc(OC)c(OC)cc3C2c2cccc([N+](=O)[O-])c2)cc1 (stereo not given) | -0.9% (inactive) |
| Cc1cccc(NC(=S)N2CCC(c3nc4ccccc4s3)CC2)c1 | -9.4% (inactive) |
| c1ccc2c(CSCc3nc4ccccc4[nH]3)cccc2c1 | -12.1% (inactive) |
| CCc1cccc2c(C=C(C#N)C#N)cn(CC(=O)N3CCCCC3)c12 | 9.3% (inactive) |
| Oc1ccccc1/C=N/n1c(-c2cccs2)n[nH]c1=S | -11.3% (inactive) |
| Cc1ccc(-c2nc(C)sc2CC(=O)O)cc1 | 7.2% (inactive) |
